In the library only some 5.5% were active in any assay of this set; here they are far more common.
BCR signal inh – qHTS Assay to Find Inhibitors of Chronic Active B-Cell Receptor Signaling; ABC-DLBCL IkBa-CBG/CBR reporter, luminescence ratio, 4 h; Potency, µM (top dose mostly 46.1 µM), inactives show at the highest dose activity change, negative = inhibition, most hits filed as inhibitors; 0.05% of 340,000 active; active = well fitted inhibition curve with a large enough effect in the signal ratio, with a control signal flat, not every such curve was filed as active; inconclusive = small, poorly fitted or top-dose-only effect, or effect the other way, or a change in a side signal; the % refers to the signal ratio;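 also: plate controls were basal doxycycline-induced cells for no effect and cells given 10 µM MG132 for full effect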
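Doxycycline induced both beetle luciferases in TMD8 lymphoma cells; IKK-driven degradation limits the IkappaBalpha-fused green signal, while red luminescence normalises for cell number and nonspecific effects. Compounds tested up to 46 uM, 4 hrs.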
Integrin act MD – qHTS for Activators of Integrin-Mediated Alleviation for Muscular Dystrophy | alpha7betagal myoblasts, beta-gal FDG fluorescence, 48 h | AID 624291, 2012 | 0.064% of 350,000 active | Potency, µM (series often up to 38.3 µM), inactives show at the highest dose activation, hits mostly activators;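 also: 100% = response of the positive control SU9516; nearly all actives have a fitted effect of over 60% in size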
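Alpha7betagal+/- myoblasts (passage 13) were plated 16-24 hr, then exposed to compounds (1:260 dilution of DMSO stock) for 48 hours at 37C. After MPER lysis, β-galactosidase reporter activity was read as FDG fluorescence (ex 480/em 540) after 30 minutes.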
Mito fusion yeast – qHTS Assay for Small Molecule Inhibitors of Mitochondrial Division or Activators of Mitochondrial Fusion; S. cerevisiae fusion-defective mutant growth rescue, CellTiterGlo 48 h; Potency, µM (highest dose often 46.1 µM), inactives show top-dose growth rescue (activation), most hits filed as activators; 0.23% of 320,000 active; AID 485298, 2010; also: % of control where 0% means no effect; nearly all actives have a fitted effect of over 45% in size
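Luminescent cell viability in 1536-well qHTS format served as the measure of rescued growth in ts fusion-mutant S. cerevisiae cultured on non-fermentable YPEG for 48 hours at 37C.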
VP16 counter – VP16 counterscreen qHTS for inhibitors of ROR gamma transcriptional activity; Drosophila S2 Gal4-VP16 UAS-luciferase, luminescence, 20 h; Potency, µM (titrated, usually from 53.6 µM), without a hit: top-dose activity, negative = inhibition, hits mostly inhibitors; 3.5% of 310,000 active; AID 2546, 2010;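 also: Gal4-VP16 expression switched on by copper sulfate through the metallothionein promoter; % is scaled to controls: 0 for no effect and ±100 for the full control effect; nearly all actives have a fitted effect of over 50% in size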
uPA surface inh – qHTS for Inhibitors of Cell Surface uPA Generation. cell surface uPA generation assay, qHTS. Potency, µM (titrated, usually from 38.3 µM), inactives show at the highest dose activity change, negative = inhibition, hits mostly inhibitors. 0.31% of 330,000 active. AID 540303, 2011; active = well fitted inhibition curve with a large enough effect; inconclusive = small, poorly fitted or top-dose-only effect; inactive = no such curve, though single readings can be large or run the other way; tested in mouse RAW 264.7 cells; also: % is scaled to controls: 0 for no effect and ±100 for the full control effect; nearly all actives have a fitted effect of over 55% in size
RORgamma inh – qHTS for inhibitors of ROR gamma transcriptional activity | Drosophila S2 Gal4-RORgamma UAS-luciferase reporter, 20 h | Potency, µM (series often up to 53.6 µM), for the others: at the highest dose activity change, negative = inhibition, actives largely listed as inhibitors | 5.4% of 310,000 active | AID 2551, 2010; also: % is scaled to controls: 0 for no effect and ±100 for the full control effect; nearly all actives have a fitted effect of over 60% in size
Target sequence (P51450 whole entry, looked up, the tested form may be a part): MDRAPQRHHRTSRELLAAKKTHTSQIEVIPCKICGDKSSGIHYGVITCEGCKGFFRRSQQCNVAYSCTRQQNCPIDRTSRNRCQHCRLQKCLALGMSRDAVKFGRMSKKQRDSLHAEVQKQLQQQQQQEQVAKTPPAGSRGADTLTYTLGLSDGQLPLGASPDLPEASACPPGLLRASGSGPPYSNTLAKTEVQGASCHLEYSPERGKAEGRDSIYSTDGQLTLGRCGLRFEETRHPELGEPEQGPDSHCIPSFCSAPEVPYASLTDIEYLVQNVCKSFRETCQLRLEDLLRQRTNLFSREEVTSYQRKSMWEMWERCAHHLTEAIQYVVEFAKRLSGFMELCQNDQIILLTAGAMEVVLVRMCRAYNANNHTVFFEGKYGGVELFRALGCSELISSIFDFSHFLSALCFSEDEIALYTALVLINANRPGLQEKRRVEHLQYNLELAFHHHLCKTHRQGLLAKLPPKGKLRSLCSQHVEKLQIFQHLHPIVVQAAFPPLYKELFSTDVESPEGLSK
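Stably transfected Drosophila Schneider cells are the test system, with ROR gamma fused to Gal4 and luciferase under UAS control; luminescence is read after 20 hr of 700 uM copper sulfate induction at ambient temperature.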
* = called active by the depositor; ? = inconclusive; . = no result given; [ ] = remark or other dose. Unless noted, calls follow the shape of the dose curve; as a rule, active = well fitted curve in the direction sought with a large enough effect; inconclusive = small, poorly fitted or top-dose-only effect, or another doubt; inactive = no such curve, though single readings can be large; an effect the other way counts as inactive or inconclusive. Potency is read from the fitted curve at half-maximal effect.

SMILES | BCR signal inh | Integrin act MD | Mito fusion yeast | VP16 counter | uPA surface inh | RORgamma inh
Cc1nn2c(NCCCN(C)C)c3c(nc2c1-c1ccccc1)CCC3 | 4% | -51% | -1% | -20% | 6% | 11µM*
C=C1CCN(C(CC(C)C)C(=O)NCc2ccc(OC)cc2)S(=O)(=O)c2ccccc21 (centres undefined) | . | . | . | -22% | . | 3%
Fc1ccc(NC(=S)NC2CCCCC2)c(F)c1F | 9% | -42% | 5% | 7.1µM* | -1% | 8.9µM*
O=[N+]([O-])c1ccc(CSc2nnc(Cc3ccccc3)n2-c2ccc(F)cc2)cc1 | ? | 10% | 8% | 10µM* | 7% | ?
S=C1NC(C23CC4CC(CC(C4)C2)C3)=CC(c2ccc3c(c2)OCO3)N1 (centres undefined) | 5% | 7% | 0% | ? | 2% | 0.71µM*
CCCN(CCC)C(=O)Cn1c(=O)n(-c2cccc(OC)c2)c(=O)c2c(C)c(C(=O)N(C)C)sc21 | -15% | . | . | . | . | .
O=C(Nc1ccccc1)Nc1ncc(C(F)(F)F)cc1Cl | . | 0% | . | . | . | .
O=[N+]([O-])c1cc([N+](=O)[O-])c2c(=Nc3ccccc3)n(-c3ccccc3)n(O)c2c1 | 1% | -61% | -13% | ? | -9% | 13µM*
CC(=O)NCCNc1nc(-c2cccc(C#N)c2)nc2ccccc12 | . | . | . | 1% | . | 13%
CC(C)C[C@H]1COC(c2ccc(Br)cc2)=N1 | . | . | . | 0% | . | -9%
Cc1nn2c(SCC(=O)c3cccs3)cc(C(C)(C)C)nc2c1-c1ccccc1 | -7% | 9% | -7% | 7.1µM* | 0% | 10µM*
O=C(NC(=S)Nc1ccccc1N1CCOCC1)c1ccc(-c2cccc(Cl)c2)o1 | -9% | 21% | 0% | 5.6µM* | 0% | 2.5µM*
O=C(CCN1CCCO1)N1CCCC(Nc2cccc(F)c2)C1 (centres undefined) | . | -13% | . | . | . | .
O=C1/C(=C/c2ccncc2)CCC/C1=C\c1ccncc1 | ? | -21% | -4% | 5µM* | -15% | 6.3µM*
CC(C)(C)c1ccc(C(=O)NC(=S)Nc2nc3c(s2)CCCC3)cc1 | -1% | -39% | 3% | 4.5µM* | 7% | 1.8µM*
CCOc1ccc2[nH]cc(S(=O)(=O)c3ccc(F)cc3)c(=O)c2c1 | ? | -7% | 0% | 13µM* | -20% | 0%
COc1ccc(Cl)cc1NC(=S)NC(=O)c1ccc2c(c1)OCO2 | . | 9% | . | . | -2% | .
COc1ccccc1OCC(=O)N/N=C1\CCCCc2ccccc21 | ? | -15% | 11% | 10% | 4% | 22%
COC(=O)N/N=C/c1ccccc1Cl | -11% | ? | -2% | 16% | 0% | 8%
CCCCOC(=O)CSc1nnc(-c2ccccc2)o1 | ? | . | -5% | . | . | .
CCOc1ccc2nc(NS(=O)(=O)Cc3ccccc3)sc2c1 | 7.3µM* | 6% | 6% | 14% | -13% | -13%
Cc1cccc(Cn2c(C(C)O)nc3ccccc32)c1 (centres undefined) | -2% | 10% | -4% | -9% | -6% | -8%
CCn1c(COc2ccccc2C)nnc1SCC(=O)CC(=O)Nc1ccccc1 | -1% | 16%[7.66 µM] | 2% | ? | 2% | 7.1µM*
COc1ccc([N+](=O)[O-])cc1NC(=O)C(C)Sc1nc(C)c(C)c(C)n1 (centres undefined) | 1% | -49% | 17% | -9% | -3% | 13%

Screening data deposited in PubChem by National Center for Advancing Translational Sciences (NCATS).
